Source: PubChem BioAssay
Values without a mark were called inactive. Results filed as inconclusive are left out. Active and inactive are the calls of the source.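 The calls were made as follows, unless noted: active = viability increase at or above a cutoff of the median across tested compounds plus 3 SD (cut at about 8.5% in these data, passing the limit was not always enough); inconclusive = some gains above the cutoff, reason not given; inactive = the rest.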

Legend:
[1] = OD615 S. cerevisiae growth inhibition, permissive medium, pilot counter-assay, permissive growth control for S. cerevisiae lifespan shortening project (AID 705;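 active = growth inhibition above 25% in both replicates, a cutoff set 3 SD above the mean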); conditions: OD615, 24 h, at 10 µM, stronger effect = higher value
[2] = viability gain of MRP-1-high H69AR cells under doxorubicin, pilot screen, MRP-1 activator project, CellTiter-Glo, duplicate (AID 807); conditions: H69AR viability with doxorubicin, CellTiter-Glo luminescence; at 10 µM; stronger effect = higher value;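 also: compound pretreatment 18-22 h then 72 h combined with doxorubicin; 0% = doxorubicin alone and 100% = vehicle without doxorubicin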
[3] = growth suppression of beta-catenin knockout HCT116, pilot screen, human colon tumor cells (AID 823;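 active = cell viability at or below a set limit in both duplicate runs, the limit being the all-compound median minus 4 SD, cut at about 23% in these data, passing the limit was not always enough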;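 also: 0% = wells killed by 20 µM Hyamine and 100% = untreated DMSO cell wells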); conditions: CellTiter-Glo, 60 h, at 10 µM, stronger effect = lower value
[4] = growth suppression of PTEN-deleted HCT116, pilot screen, cell-based, HCT116 clonal line, CellTiter-Glo (AID 824;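 active = viability at or below 27.92% in each of two runs, the all-compound median minus 4 SD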;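 also: 0% = 20 µM Hyamine control and 100% = vehicle cell control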); conditions: 60 h, at 10 µM, stronger effect = lower value
[5] = inhibitors of the yeast RAM network, pilot screen, dse1pr::URA3 reporter, 5-FOA selection (AID 869;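 active = inhibition over a set limit, the all-compound mean plus 3 SD, in both replicate runs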;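 also: 0% = DMSO wells with no growth and 100% = 10 µM 1-NA-PP1 with full growth; RAM network block rescues cells from 5-FOA so hits raise OD615 growth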); conditions: S. cerevisiae dse1pr::URA3 5-FOA growth, OD615, 2 d; at 10 µM; stronger effect = higher value; strain carries analog-sensitive mutant Cbk1 kinase
[6] = RAM signaling pathway blockade in yeast – S. cerevisiae, Pdr1DBD-CYC8 efflux-inhibited sensitized strain, primary screen (AID 1298;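 active = RAM network inhibition above 8.4% in each of two replicates, 3 SD over the compound average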;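 also: 0% = DMSO untreated cells without growth and 100% = 10 µM 1-NA-PP1 full growth; higher means more yeast growth rescued from 5-FOA killing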); conditions: S. cerevisiae cbk1-as DSE1-URA3 strain, 5-FOA growth OD615, 2 d; at 50 µM; stronger effect = higher value
[7] = Restrictive medium S. cerevisiae growth inhibition, OD615, pilot screen of yeast lifespan reduction project, restrictive growth control (AID 706;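 active = growth inhibition above a set limit, 3 SD over mean compound inhibition, in both replicates, cut at about 43% in these data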;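 also: modified DeaD lifespan yeast strain shifted to restrictive glucose medium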); conditions: OD615, 48 h, at 10 µM, stronger effect = higher value

Row | Compound | growth inhibition [1] | viability increase [2] | viability [3] | viability [4] | inhibition [5] | RAM network inhibition [6] | growth inhibition [7]
1 | COc1ccc(OCc2nnc3n2N=C(c2ccc(Br)cc2)CS3)cc1 | 3.29% | 2.18% | 70% | 72.2% | 0.955% | 3.18% | 
2 | COc1cc(Cl)c(C)cc1NC(=O)CSc1nnc(-c2cccnc2)n1Cc1ccco1 | 4.79% | -3.48% | 84.8% | 79.8% | 0.775% | 7.75% | 
3 | CSc1nc(-c2ccccc2)nc2[nH]ccc(=O)c12 |  | -3.93% | 76% | 80.6% | 0.065% | 1.4% | -18.3%
4 | CCN1CCN(C(=O)C(NS(=O)(=O)c2ccc3nc(C)sc3c2)C(C)C)CC1 (stereo not given) | -15.9% | -0.67% | 99.4% | 95.2% | 0.845% | -0.04% | 
5 | CCOC(=O)c1c(N)sc2c(OC)c(Br)ccc12 | 21.3% | 0.76% | 99.8% | 102% | -2.46% | 5.62% | 
6 | c1ccc(Cc2nnc3sc(-c4ccco4)nn23)cc1 |  | -5.05% | 108% | 94.7% | 1.98% | 5.97% | 68.7% (active)
7 | CCOc1ccc2nc(N3CCC(C(=O)N4CCN(c5ncccn5)CC4)CC3)sc2c1 |  | -3.04% | 82.1% | 90.9% | 1.76% | -1.59% | 25.2%
8 | Cc1ccc(S(=O)(=O)Nc2nc(C)cc(NCCN)n2)cc1 |  | -0.98% | 94.3% | 88.5% | 0.48% | 2.5% | -2.19%
9 | CC(=O)C1=C(C)Nc2cc(C(F)(F)F)ccc2S1 |  | -1.14% | 93.6% | 85.7% | 1.77% | 4.09% | 27.2%
10 | CC(=O)C(Sc1ccc2nnc(-c3ccc(C)cc3)n2n1)C(C)=O | 1.31% | -4.69% | 101% | 95.3% | 2.04% | 6.06% | 
11 | CCCc1nc2sc3c(SCC(=O)NCc4ccco4)ncnc3c2c2c1CCC2 | -1.16% | -6.5% | 47.4% |  | 2.37% | 4.21% | 
12 | O=C(O)C1CC=CCC1C(=O)NCc1cn2ccccc2n1 (stereo not given) |  | -2.16% | 103% | 96.1% | 2.84% | 4.32% | -15.1%
13 | COc1ccccc1C(=O)Nc1cc(-c2nn3c(C)nnc3s2)ccc1C | 12.8% | -3.73% | 114% | 97.8% | 1.22% | 4.87% | 
14 | COc1ccc(NC(=O)CSc2nnc(Cn3c(=O)sc4ccccc43)n2C)c(OC)c1 | 2.11% | -4.82% | 101% | 92.7% | -0.285% | 1.01% | 
15 | CCN1CCN(C(=O)CS(=O)Cc2nc(-c3ccc(OC)cc3)oc2C)CC1 (stereo not given) |  | -0.78% | 104% | 100% | 0.945% | 1.04% | -7.22%
16 | CCOc1cccc(C(=O)Nc2cc(-c3nn4c(C)nnc4s3)ccc2C)c1 | 9.19% | -4.79% | 100% | 93.6% | 0.07% | 2.22% | 
17 | Cc1ccc(-c2nn3c(C)nnc3s2)cc1NC(=O)c1ccc(Br)o1 | 4.25% | -3.03% | 105% | 93% | 3% | 8.4% | 
18 | Cc1cc(/C=N/n2cnnc2)c(C)n1-c1ccc(OCc2ccccc2F)cc1 | -0.03% | -6.9% | 8.8% (active) | 13.7% (active) | 1.2% | 11.1% | 
19 | COC(=O)c1cc(CSc2nc3ccc(C)cc3[nH]2)oc1C |  | -0.15% | 46.6% | 63.5% | 0.105% | 4.81% | 4.74%
20 | Cn1cccc1Cc1nnc(SCC(=O)NC2CCCC2)n1CCc1ccccc1 | -1.71% | -0.59% | 101% | 96.8% | 1.71% | 6.53% | 
21 | Cn1c(C(=O)N2CCC(C(=O)N3CCN(Cc4ccc5c(c4)OCO5)CC3)CC2)cc2sccc21 | -9.98% | -2.38% | 70.9% | 71.1% | 1.03% | 3.95% | 
